Source: PubChem BioAssay (National Center for Advancing Translational Sciences (NCATS))
TRb-SRC2 inh = disrupts binding of human TR beta to SRC2 | TRbeta-SRC2 peptide binding, fluorescence polarization; receptor liganded with 1 µM T3 | Potency, µM (top dose mostly 106 µM), inactives show top-dose activity change, negative = inhibition, most hits filed as inhibitors | 0.065% of 280,000 active | AID 1469;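 note: plate controls were bound peptide for no effect and peptide without receptor for full effect; nearly all actives have a fitted effect of over 50% in size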
Target sequence (P10828 whole entry, looked up): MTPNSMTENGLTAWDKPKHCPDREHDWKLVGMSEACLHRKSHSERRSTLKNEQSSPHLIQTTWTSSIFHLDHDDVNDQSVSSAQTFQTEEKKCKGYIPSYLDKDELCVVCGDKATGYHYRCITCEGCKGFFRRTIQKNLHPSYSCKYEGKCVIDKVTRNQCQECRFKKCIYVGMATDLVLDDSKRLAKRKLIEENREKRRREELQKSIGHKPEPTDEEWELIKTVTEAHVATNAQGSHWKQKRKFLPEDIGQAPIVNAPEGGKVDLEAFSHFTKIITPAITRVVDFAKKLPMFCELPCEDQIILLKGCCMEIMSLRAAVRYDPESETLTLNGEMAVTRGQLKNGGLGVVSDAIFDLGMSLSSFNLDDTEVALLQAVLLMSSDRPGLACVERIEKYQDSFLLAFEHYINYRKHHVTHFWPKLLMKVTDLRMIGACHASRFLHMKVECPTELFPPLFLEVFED
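A fluorescence polarization screen tested compounds at multiple concentrations against complex formation between 0.6 uM TRb ligand-binding domain and 20 nM Texas Red SRC2 peptide, with 1 uM T3 present; readout after 5 hr.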
Tau fibril FP = blocks human tau fibril formation measured by polarization; P10636; K18 P301L tau heparin fibrillization, Alexa594 FP, 6 h; Potency, µM (doses to about 57.7 µM), inactives show at the top dose activity, negative = inhibition, hits mostly inhibitors; 0.39% of 280,000 active; note: nearly all actives have a fitted effect of over 55% in size
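Recombinant K18 P301L […], labeled with Alexa 594 at 0.24 uM over 15 uM unlabeled; heparin inducer 20 uM final; 37 C, 6 hr; FP endpoint.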
TR SRC2 fluor cs = counter-screen for TRb-SRC2 inhibitors: fluorescence interference. TRb/SRC2 Texas Red total fluorescence interference. Potency, µM (top dose mostly 106 µM), for inactives: at the highest dose fluorescence change, negative = quenching. 0.29% of 280,000 active; active = well fitted curve in either direction with a large enough effect; inconclusive = small, poorly fitted or top-dose-only effect
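Human TRβ ligand-binding domain (0.6 uM) and Texas Red SRC2 peptide (20 nM) in Tris buffer with 1 uM T3 and 5% DMSO were incubated with pinned compound for 5 hr at ambient temperature. Total fluorescence was computed as S + 2P (555/632 nm).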
Tau fibril ThT = tau fibrillization inhibition (ThT binding) | recombinant tau K18 P301L, heparin-induced fibrillization, ThT fluorescence | Potency, µM (titrated, usually from 57.4 µM), for the others: at the highest dose activity, negative = inhibition, actives largely listed as inhibitors | 2.1% of 270,000 active | AID 1460; note: nearly all actives have a fitted effect of over 55% in size
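K18 P301L tau (15 uM + 0.24 uM Alexa 594-tagged), heparin 20 uM, NaOAc pH 7, 6 h 37 C; ThT 30 uM, 1 h RT, ex 450/em 510 nm.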
JMJD2E inh = JMJD2E (human) inhibition | B2RXH2 | JMJD2E catalytic domain, FDH-coupled NADH fluorescence (FDH is formaldehyde dehydrogenase) | Potency, µM (top dose mostly 57.1 µM), for inactives: at the top dose activity change, negative = inhibition, actives largely listed as inhibitors | 1.6% of 230,000 active | AID 2147; active = well fitted inhibition curve with a large enough effect, not every such curve was filed as active; inconclusive = small, poorly fitted or top-dose-only effect, or another doubt; inactive = no such curve, though single readings can be large or run the other way;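 note: 0% = wells with enzyme and -100% = buffer wells without enzyme; nearly all actives have a fitted effect of over 50% in size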
Tau fluor counter = counter-screen for tau fibril formation inhibitors. tau K18 P301L Alexa594 fluorescence, heparin fibrillization. Potency, µM (series often up to 57.7 µM), for the others: top-dose activity change, negative = decrease. 0.93% of 280,000 active. AID 1463; note: nearly all actives have a fitted effect of over 55% in size
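Human tau K18 P301L (15 uM unlabeled, 0.24 uM Alexa 594-labeled) in 100 mM sodium acetate pH 7 with 20 uM heparin, 6 hr at 37 C. ThT 30 uM added, 1 hr ambient; Alexa 594 FP and total fluorescence read at 555/632 nm.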
Numbers without * were called inactive; ? = inconclusive; . = no result shown; [ ] = dose if it differs, or a comment. The list is not random: actives were taken first. Their share in the collection is about 3.5%. Unless noted, calls come from the whole dose curve; as a rule, active = well fitted curve in the direction sought with a large enough effect; inconclusive = small, poorly fitted or top-dose-only effect, or another doubt; inactive = no such curve, though single readings can be large; an effect the other way counts as inactive or inconclusive. Unless noted, % is set by controls: 0 for no effect and ±100 for the full control effect; potency is the fitted concentration of half-maximal effect.

SMILES | TRb-SRC2 inh | Tau fibril FP | TR SRC2 fluor cs | Tau fibril ThT | JMJD2E inh | Tau fluor counter
N#CC1=C(S)N(c2ccccc2)C(c2ccc(-c3ccc(Cl)c(Cl)c3)o2)NC1=O (stereo unspecified) | -2% | 25µM* | -2% | 16µM* | 25µM* | -21%
NS(=O)(=O)c1ccc(NC(CNS(=O)(=O)c2ccccc2)c2ccccc2)cc1 (stereo unspecified) | -1% | -3% | 0% | 3% | -1% | -18%
COC(=O)c1ccc(=O)c2nc3/c(=C/O)c(O)cc(=O)c3[nH]c12 | ? | -3% | 25µM*[quencher] | . | 8.9µM* | ?
O=C(CCC1CCCC1)N1CCC(N2CCN(c3ccccc3)CC2)CC1 | -4% | 6% | 0% | ? | ? | -9%
COc1ccc2oc(C)c(C(=O)Cn3ccnc3)c2c1 | 5% | 4% | -5% | -2% | 4% | 10%
CSc1cccc(Nc2cc(C(=O)NCCCN(Cc3ccccc3)C(C)C)c3ccccc3n2)c1 | -1% | ? | 1% | ? | . | 3.5µM*[quencher]
COc1ccc(N/C=C2\CCc3ccccc3C2=O)cc1 | 2% | -15% | -2% | 0.89µM* | 4% | 28µM*[quencher]
Cc1ccc(C(=O)NC2(O)C(=O)c3ccccc3C2=O)cc1C | -22% | 4µM* | 2% | . | 14µM* | -11%
C/C(=N\Nc1ccc([N+](=O)[O-])cc1)c1ccc(-n2nncc2C)cc1 | -2% | ? | -4% | 7.1µM* | -3% | 16µM*[quencher]
Cc1ccc(NC(=S)Nc2cccnc2)c(S(=O)(=O)N2CCCCC2)c1 | -2% | 32µM* | -2% | 11% | ? | ?
c1ccc2oc(C3=NNC(=NC4CC4)SC3)cc2c1 | -2% | -7% | -1% | 14µM* | -12% | -23%
CC/C(C)=N\N=C\c1c(O)n(CC)c2cc(C3=NNC(=O)CC3)ccc12 | -6% | -9% | -2% | 16µM* | ? | -23%
COc1cc(OC)cc(-n2nc(C(=O)NCCCN3CCOCC3)c3ccccc3c2=O)c1 | -19% | -2% | 0% | -1% | ? | 1%
CCOc1ccc(CC(=O)Nc2cccc(-c3nc4cccnc4s3)c2C)cc1 | 1% | -10% | -2% | -7% | . | -14%
CSc1nnc(-c2cc3c(s2)-c2ccccc2CC3)o1 | 2% | -2% | -5% | ? | ? | -25%
Cc1ccc2c3c(cccc13)-c1ccccc1C2=O | 1% | -2% | 3% | ? | ? | -27%
Cc1ccc(N2NC(=O)/C(=C/c3ccc(-c4ccc(Cl)c(C(=O)O)c4)o3)C2=O)cc1C | 0% | -5% | -14% | ? | -4% | -22%
O=[N+]([O-])c1ccc(-c2ccc(/C=N/Nc3nc(NCc4ccccc4)nc(N4CCOCC4)n3)o2)cc1 | 2% | ? | -4% | 2.8µM* | -4% | ?
CCOc1ccc2c(c1)C(=O)c1cc(OCC(=O)O)ccc1-2 | -5% | -6% | -7% | 11µM* | -7% | -27%
COc1ccc(N2CCN(CCC3Oc4cc([N+](=O)[O-])ccc4NC3=O)CC2)cc1 (stereo unspecified) | -5% | 13% | -10% | 7.9µM* | 5% | ?
COC(=O)c1ccccc1C(=O)c1ccc2c(c1)NC(=O)CO2 | 10% | -1% | -1% | -5% | 8% | 2%
CN1CCN(C2=C(Cl)C(=O)N(c3ccc(Cl)cc3)C2=O)CC1 | -1% | ? | 3% | 25µM* | 0% | ?
